# Reference: the supplement of paper PMC12819154, “High-throughput peptide-centric local stability assay extends protein–ligand identification to membrane proteins, tissues and bacteria” (Nature Structural & Molecular Biology, 2025)
# Experiments:
# [1] = compound: T1, CN[C@@H]1C[C@H]2O[C@@](C)([C@@H]1OC)n1c3ccccc3c3c4c(c5c6ccccc6n2c5c31)C(=O)NC4 [staurosporine]; experiment: log2 fold change of tryptic peptide abundance, ligand vs vehicle (limited proteolysis) (log2 ratio); higher = more trypsin-susceptible (destabilized); conditions: ligand concentration: 20 uM; sample: K562 cleared lysate; digestion: 4 min, 22 C (HT-PELSA RT4min, Orbitrap Astral)
# [2] = compound: T1, staurosporine; experiment: as above; conditions: ligand concentration: 20 uM; sample: mouse liver crude lysate; replicate design: treated separately
# UniProt Q99J95, sequence (Q99J95 whole entry): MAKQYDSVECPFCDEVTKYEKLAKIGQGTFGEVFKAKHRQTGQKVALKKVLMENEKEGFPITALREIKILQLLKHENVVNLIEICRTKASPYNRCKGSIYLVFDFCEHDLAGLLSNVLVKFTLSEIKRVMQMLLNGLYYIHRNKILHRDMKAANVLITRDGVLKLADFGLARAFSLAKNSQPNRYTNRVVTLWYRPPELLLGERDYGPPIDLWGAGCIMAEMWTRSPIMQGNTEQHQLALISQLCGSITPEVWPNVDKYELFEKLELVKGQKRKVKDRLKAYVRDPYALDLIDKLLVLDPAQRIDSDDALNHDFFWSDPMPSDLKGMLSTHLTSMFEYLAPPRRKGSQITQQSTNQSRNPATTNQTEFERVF
# UniProt Q9DCW4, sequence (Q9DCW4 whole entry): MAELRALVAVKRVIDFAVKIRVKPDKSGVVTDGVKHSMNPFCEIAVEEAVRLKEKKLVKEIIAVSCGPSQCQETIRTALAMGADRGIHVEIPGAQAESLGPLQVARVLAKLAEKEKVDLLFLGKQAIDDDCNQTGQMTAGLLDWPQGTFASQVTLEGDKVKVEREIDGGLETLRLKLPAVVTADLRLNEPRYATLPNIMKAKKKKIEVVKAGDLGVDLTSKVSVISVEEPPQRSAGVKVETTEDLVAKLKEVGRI
# UniProt Q64133, sequence (Q64133 whole entry): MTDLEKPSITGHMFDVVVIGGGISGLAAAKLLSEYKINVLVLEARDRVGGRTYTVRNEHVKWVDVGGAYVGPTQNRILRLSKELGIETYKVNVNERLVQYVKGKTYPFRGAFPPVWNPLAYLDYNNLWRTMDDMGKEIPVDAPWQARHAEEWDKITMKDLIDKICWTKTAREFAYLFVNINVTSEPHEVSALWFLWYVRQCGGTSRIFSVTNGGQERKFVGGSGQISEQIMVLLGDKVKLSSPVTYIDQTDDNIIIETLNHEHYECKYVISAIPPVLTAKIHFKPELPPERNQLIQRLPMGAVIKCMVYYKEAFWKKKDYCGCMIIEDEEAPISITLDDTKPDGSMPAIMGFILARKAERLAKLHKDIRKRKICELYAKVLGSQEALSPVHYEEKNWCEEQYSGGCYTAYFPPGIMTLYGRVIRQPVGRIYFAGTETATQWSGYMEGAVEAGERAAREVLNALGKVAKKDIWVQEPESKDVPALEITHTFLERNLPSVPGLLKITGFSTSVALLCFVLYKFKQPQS
# UniProt Q8C050, sequence (Q8C050 whole entry): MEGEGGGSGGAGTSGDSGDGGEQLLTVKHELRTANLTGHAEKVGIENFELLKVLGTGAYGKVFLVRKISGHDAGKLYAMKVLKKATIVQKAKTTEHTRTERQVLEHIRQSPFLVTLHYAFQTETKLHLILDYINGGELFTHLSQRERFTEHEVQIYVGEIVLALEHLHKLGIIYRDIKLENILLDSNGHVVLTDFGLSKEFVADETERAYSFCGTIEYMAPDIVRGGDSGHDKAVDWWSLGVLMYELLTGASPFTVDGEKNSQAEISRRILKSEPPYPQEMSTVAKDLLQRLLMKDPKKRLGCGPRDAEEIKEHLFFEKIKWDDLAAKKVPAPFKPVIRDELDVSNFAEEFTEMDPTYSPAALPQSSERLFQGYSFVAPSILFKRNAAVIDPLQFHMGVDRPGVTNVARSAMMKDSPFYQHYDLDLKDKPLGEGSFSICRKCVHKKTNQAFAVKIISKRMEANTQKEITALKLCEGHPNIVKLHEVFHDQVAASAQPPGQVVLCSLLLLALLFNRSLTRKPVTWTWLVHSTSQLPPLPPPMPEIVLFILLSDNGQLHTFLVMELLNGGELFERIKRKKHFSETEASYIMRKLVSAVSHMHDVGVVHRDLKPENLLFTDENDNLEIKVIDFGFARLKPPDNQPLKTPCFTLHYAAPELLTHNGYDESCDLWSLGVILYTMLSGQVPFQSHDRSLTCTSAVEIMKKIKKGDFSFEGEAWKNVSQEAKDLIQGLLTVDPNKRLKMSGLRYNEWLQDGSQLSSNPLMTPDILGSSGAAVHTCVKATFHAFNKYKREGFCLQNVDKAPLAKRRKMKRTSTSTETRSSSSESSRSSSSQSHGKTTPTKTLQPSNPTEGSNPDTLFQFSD
# UniProt Q91VF2, sequence (Q91VF2 whole entry): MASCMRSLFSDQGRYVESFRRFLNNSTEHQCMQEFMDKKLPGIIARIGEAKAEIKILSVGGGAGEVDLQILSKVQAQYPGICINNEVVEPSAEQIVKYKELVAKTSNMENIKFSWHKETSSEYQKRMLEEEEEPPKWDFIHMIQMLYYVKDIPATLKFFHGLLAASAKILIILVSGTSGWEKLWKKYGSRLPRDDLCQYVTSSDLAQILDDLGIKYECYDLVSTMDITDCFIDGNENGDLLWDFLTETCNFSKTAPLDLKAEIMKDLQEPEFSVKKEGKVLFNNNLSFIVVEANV
# UniProt Q99J56, sequence (Q99J56 whole entry): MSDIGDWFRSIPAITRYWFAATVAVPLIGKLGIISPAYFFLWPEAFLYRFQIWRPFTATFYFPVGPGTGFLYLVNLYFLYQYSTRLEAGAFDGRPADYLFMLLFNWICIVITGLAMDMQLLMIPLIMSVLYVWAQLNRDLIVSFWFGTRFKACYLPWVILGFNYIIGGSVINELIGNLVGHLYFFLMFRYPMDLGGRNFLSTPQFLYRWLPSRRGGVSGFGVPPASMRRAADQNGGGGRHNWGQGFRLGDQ
# UniProt Q8BH59, sequence (Q8BH59 whole entry): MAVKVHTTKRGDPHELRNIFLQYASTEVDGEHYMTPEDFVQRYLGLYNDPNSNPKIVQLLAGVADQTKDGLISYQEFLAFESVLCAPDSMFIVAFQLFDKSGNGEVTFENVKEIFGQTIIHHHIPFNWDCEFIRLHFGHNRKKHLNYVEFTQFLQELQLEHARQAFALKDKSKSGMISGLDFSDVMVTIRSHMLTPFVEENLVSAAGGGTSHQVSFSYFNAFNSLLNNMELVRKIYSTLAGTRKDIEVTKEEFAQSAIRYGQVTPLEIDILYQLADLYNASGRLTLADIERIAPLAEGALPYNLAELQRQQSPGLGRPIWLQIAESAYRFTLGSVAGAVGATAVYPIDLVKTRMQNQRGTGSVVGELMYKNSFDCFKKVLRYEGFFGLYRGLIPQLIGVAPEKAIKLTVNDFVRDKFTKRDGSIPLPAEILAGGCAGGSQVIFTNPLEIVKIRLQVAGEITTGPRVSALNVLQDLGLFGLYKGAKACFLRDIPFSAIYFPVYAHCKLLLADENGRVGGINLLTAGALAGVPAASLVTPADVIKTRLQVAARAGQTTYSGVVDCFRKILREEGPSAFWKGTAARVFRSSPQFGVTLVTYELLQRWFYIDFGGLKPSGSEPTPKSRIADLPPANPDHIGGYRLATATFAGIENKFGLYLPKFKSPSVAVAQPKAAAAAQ
# UniProt Q8BHC4, sequence (Q8BHC4 whole entry): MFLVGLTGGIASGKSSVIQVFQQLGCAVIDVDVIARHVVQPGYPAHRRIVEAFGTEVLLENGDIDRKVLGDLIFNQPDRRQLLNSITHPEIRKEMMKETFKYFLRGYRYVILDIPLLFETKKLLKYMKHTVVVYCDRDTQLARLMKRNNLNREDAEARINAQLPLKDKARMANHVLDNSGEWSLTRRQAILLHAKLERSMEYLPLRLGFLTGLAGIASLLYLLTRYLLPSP
# UniProt Q9WV55, sequence (Q9WV55 whole entry): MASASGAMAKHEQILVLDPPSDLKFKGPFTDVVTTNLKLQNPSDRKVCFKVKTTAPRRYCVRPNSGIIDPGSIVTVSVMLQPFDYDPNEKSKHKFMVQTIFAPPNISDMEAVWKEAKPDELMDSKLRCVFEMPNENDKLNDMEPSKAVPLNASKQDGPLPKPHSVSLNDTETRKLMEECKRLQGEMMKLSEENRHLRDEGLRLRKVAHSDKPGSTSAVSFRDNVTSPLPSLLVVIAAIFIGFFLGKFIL
# UniProt Q9CXI0, sequence (Q9CXI0 whole entry): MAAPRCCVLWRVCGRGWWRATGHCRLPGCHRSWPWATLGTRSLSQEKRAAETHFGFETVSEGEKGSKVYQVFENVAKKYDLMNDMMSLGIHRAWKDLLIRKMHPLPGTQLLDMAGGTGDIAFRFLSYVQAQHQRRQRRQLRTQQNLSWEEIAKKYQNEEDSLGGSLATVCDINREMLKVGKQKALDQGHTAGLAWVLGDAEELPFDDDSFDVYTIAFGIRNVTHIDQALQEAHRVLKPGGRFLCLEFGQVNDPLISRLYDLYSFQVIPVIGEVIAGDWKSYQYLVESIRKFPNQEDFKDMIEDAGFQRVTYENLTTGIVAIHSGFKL
# UniProt Q9EQC1, sequence (Q9EQC1 whole entry): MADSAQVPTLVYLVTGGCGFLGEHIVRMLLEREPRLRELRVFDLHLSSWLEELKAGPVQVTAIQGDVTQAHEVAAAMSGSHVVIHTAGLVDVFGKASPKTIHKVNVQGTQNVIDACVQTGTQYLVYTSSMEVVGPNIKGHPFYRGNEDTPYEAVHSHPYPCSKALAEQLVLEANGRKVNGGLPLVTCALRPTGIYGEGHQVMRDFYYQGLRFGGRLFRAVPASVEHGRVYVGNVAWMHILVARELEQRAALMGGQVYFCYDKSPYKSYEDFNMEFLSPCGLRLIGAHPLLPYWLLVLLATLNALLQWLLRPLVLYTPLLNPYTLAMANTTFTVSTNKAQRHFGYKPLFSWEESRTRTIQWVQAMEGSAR
# UniProt P47757, sequence (P47757 whole entry): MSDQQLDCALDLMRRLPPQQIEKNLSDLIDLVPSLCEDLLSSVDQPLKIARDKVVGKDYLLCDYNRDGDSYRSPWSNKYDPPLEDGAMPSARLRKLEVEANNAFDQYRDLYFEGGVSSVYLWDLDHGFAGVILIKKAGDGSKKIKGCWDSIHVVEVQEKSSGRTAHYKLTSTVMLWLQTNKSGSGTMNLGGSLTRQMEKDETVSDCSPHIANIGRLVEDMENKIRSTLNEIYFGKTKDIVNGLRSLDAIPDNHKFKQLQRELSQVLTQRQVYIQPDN
# UniProt Q8VDP6, sequence (Q8VDP6 whole entry): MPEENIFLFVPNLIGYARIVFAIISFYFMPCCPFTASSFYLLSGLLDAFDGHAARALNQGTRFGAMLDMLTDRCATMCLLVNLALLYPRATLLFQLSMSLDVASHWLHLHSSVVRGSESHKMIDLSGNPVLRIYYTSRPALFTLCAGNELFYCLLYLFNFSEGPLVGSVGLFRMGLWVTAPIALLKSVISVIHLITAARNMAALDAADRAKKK
Target,log2 fold change [1],log2 fold change [2]
"TRMT1 (peptide sequence: RNVQLNDVAHLVQPSQADAR, peptide start residue: 195) (UniProt Q9NXH9)",0.782,
"UniProt Q99759 (peptide sequence: SPSAPINWR, peptide start residue: 355)",-2.28,
"UniProt Q9D826 (peptide sequence: INVCYWR, peptide start residue: 224)",,0.236
"UniProt Q8BTW9 (peptide sequence: SYLDNFIK, peptide start residue: 321)",,-1.86
"UniProt A2ATU0 (peptide sequence: SSLYSSDIGK, peptide start residue: 380)",,0.605
"UniProt P55264 (peptide sequence: ELFDELVK, peptide start residue: 63)",,-2.24
"UniProt P47811 (peptide sequence: NYIQSLAQMPK, peptide start residue: 257)",,0.32
"UniProt Q8BHC4 (peptide sequence: HVVQPGYPAHR, peptide start residue: 37)",,0.384
"UniProt Q8VDP6 (peptide sequence: MIDLSGNPVLR, peptide start residue: 122)",,0.341
"UniProt P31324 (peptide sequence: LKVVDVIGTK, peptide start residue: 284)",,1.51
"UniProt O70579 (peptide sequence: NVLSLLHQR, peptide start residue: 249)",,0.904
"UniProt Q8CAS9 (peptide sequence: NILDYVTK, peptide start residue: 221)",,0.389
"UniProt Q3U3Q1 (peptide sequence: VIELPLRPQLSLDCR, peptide start residue: 230)",,-2
"UniProt P26443 (peptide sequence: HYSEAAADREDDPNFFK, peptide start residue: 52)",,0.262
"UniProt Q9DCQ2 (peptide sequence: VTMATHPDGFRLEGPLAAAHSSGPR, peptide start residue: 152)",,-0.804
"UniProt P19157 (peptide sequence: AFLSSPEHVNRPINGNGK, peptide start residue: 192)",,-0.521
"UniProt P35917 (peptide sequence: VLGHGAFGK, peptide start residue: 850)",,1.38
"UniProt O55125 (peptide sequence: NNKEYLEFR, peptide start residue: 144)",,0.432
"UniProt Q9DCW4 (peptide sequence: VDLLFLGK, peptide start residue: 117)",,0.27
"UniProt Q9CQE7 (peptide sequence: QFDAYPK, peptide start residue: 9)",,0.366
"UniProt Q8BRK8 (peptide sequence: DLKPENVLLDAQMNAK, peptide start residue: 139)",,-3.83
"UniProt P58044 (peptide sequence: WWDNLNHLSPFVDHEK, peptide start residue: 208)",,1.05
"UniProt P24456 (peptide sequence: RVQQEIDAVIGQVR, peptide start residue: 333)",,-0.553

Target,log2 fold change [1],log2 fold change [2]
"UniProt Q8R4K2 (peptide sequence: GCVNNTIVAVK, peptide start residue: 203)",,-2.95
"UniProt P50285 (peptide sequence: TQLREPVLNDELPGR, peptide start residue: 277)",,0.327
"UniProt Q9WV55 (peptide sequence: KVAHSDKPGSTSAVSFR, peptide start residue: 205)",,0.313
"UniProt Q6PF93 (peptide sequence: LQALLGDNEK, peptide start residue: 573)",,-0.345
"UniProt P51174 (peptide sequence: SPAHGISLFLVENGMKGFIK, peptide start residue: 225)",,0.439
"UniProt Q76M72 (peptide sequence: WLIVTNKPQK, peptide start residue: 285)",,-2.63
"UniProt E9Q414 (peptide sequence: LPQQIHHYLNASDWER, peptide start residue: 2117)",,0.422
"UniProt P56657 (peptide sequence: NHMPYTNAMVHEVQR, peptide start residue: 343)",,-0.322
"UniProt Q80ZW0 (peptide sequence: YSLLAEIGR, peptide start residue: 207)",,-0.855
"UniProt O88643 (peptide sequence: LTDFGFCAQITPEQSKR, peptide start residue: 384)",,-2.39
"UniProt P47809 (peptide sequence: ISPEQHWDFTAEDLK, peptide start residue: 87)",,-0.533
"UniProt Q3UHJ0 (peptide sequence: DLKVENILLHDR, peptide start residue: 176)",,-4.22
"UniProt Q8BH59 (peptide sequence: LQVAGEITTGPR, peptide start residue: 457)",,0.568
"UniProt Q91XU3 (peptide sequence: VYIGEEEKK, peptide start residue: 252)",,-1.32
"UniProt Q61578 (peptide sequence: NVINTFTQTAR, peptide start residue: 94)",,0.834
"UniProt P24604 (peptide sequence: ELGSGLFGVVR, peptide start residue: 374)",,-0.989
"UniProt P18653 (peptide sequence: ADPSQFELLK, peptide start residue: 57)",,-1.44
"UniProt Q3UYH7 (peptide sequence: SLLEGLLQR, peptide start residue: 423)",,-0.733
"UniProt Q9EQC1 (peptide sequence: DFYYQGLR, peptide start residue: 204)",,-0.862
"UniProt Q9Z2W1 (peptide sequence: GSFGEVYK, peptide start residue: 29)",,-2.09
"UniProt P47757 (peptide sequence: QMEKDETVSDCSPHIANIGR, peptide start residue: 196)",,-1.11
"UniProt Q61037 (peptide sequence: DFVPYITK, peptide start residue: 907)",,-0.612
"UniProt Q64133 (peptide sequence: ELGIETYK, peptide start residue: 83)",,-0.486

Target,log2 fold change [1],log2 fold change [2]
"UniProt Q8C050 (peptide sequence: VLGTGAYGK, peptide start residue: 53)",,-1.37
"UniProt P47754 (peptide sequence: TSVETALR, peptide start residue: 122)",,-0.836
"UniProt Q9CXI0 (peptide sequence: NVTHIDQALQEAHR, peptide start residue: 221)",,-0.267
"UniProt Q91V04 (peptide sequence: EHSAFQAPPVKR, peptide start residue: 325)",,3.7
"UniProt Q91VF2 (peptide sequence: TSNMENIK, peptide start residue: 105)",,0.598
"UniProt P10649 (peptide sequence: YIATPIFSK, peptide start residue: 203)",,0.584
"UniProt P34914 (peptide sequence: NWKWSCK, peptide start residue: 471)",,0.437
"UniProt P12367 (peptide sequence: IVDVIGEK, peptide start residue: 270)",,0.593
"UniProt Q99J56 (peptide sequence: GGVSGFGVPPASMR, peptide start residue: 215)",,0.327
"UniProt Q91XF0 (peptide sequence: SSQIGAVVSR, peptide start residue: 164)",,1.44
"UniProt Q9CYZ2 (peptide sequence: LGEWNEK, peptide start residue: 113)",,0.397
"UniProt P05132 (peptide sequence: CGKEFTEF, peptide start residue: 344)",,2.36
"UniProt Q9JM62 (peptide sequence: NVATEALGALEAR, peptide start residue: 16)",,0.439
"UniProt Q8R123 (peptide sequence: LSMVPSSAR, peptide start residue: 125)",,-0.276
"UniProt Q99J95 (peptide sequence: IGQGTFGEVFK, peptide start residue: 25)",,-1
"UniProt O08648 (peptide sequence: IFEGIKHPNLVR, peptide start residue: 1382)",,-0.814
"UniProt Q9DC61 (peptide sequence: QVLATHSR, peptide start residue: 451)",,-1.12
"UniProt Q91YX5 (peptide sequence: DQQLLVLKK, peptide start residue: 157)",,0.642
"UniProt Q9JI10 (peptide sequence: AGNILLNTEGHAK, peptide start residue: 149)",,-3.04
"UniProt Q91W52 (peptide sequence: LITTWEK, peptide start residue: 203)",,0.417
"UniProt Q9WV60 (peptide sequence: LCDSGELVAIKK, peptide start residue: 75)",,-4.12
